Values joined by “and” are separate entries in the source; they are usually repeats but may differ in a detail not shown here. Equal entries are not always repeated. Active and inactive are the calls of the source. Unless noted, no rule for the calls is given here.

Composite z-score and z-score data for four molecules are collected here from PubChem BioAssay.

Experiment [1] can be described thus: compounds binding Alexa647 anti-His antibody – biochemical, small-molecule microarray, 635 nm fluorescence, artefact control for SMM control protein annotation, primary screen (AID 1128).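 Also: score merges feature fluorescence with signal-to-noise for each printed compound spot.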 The following applies: higher = more signal.
For experiment [2], the system named is Human papillomavirus type 1a E7 protein (residues 1-88). Put plainly: HPV1a E7 small-molecule binders, primary screen, biochemical, small-molecule microarray, residues 1-88, 635 nm (AID 1129). Conditions: small-molecule microarray binding, fluorescence 635 nm; higher = more signal.
Experiment [3] addresses Focal adhesion kinase 1 (Homo sapiens) (UniProt Q05397). Put plainly: PTK2 protein binding on printed compound slides – biochemical, small-molecule microarray, 635/667 nm fluorescence, BSA, DTT, primary screen (AID 1130).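 Also: composite of spot emission at 667 nm and signal to noise over triplicate slides.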 The following applies: 635 nm fluorescence, higher = more signal.
For experiment [4], the system named is Fibrinogen (Alexa647-labelled). Put plainly: Alexa647-fibrinogen binding to printed small molecules – biochemical, small-molecule microarray, 635/667 nm fluorescence, artefact control for SMM control-protein annotation, profiling panel (AID 1131).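 Also: z-score merges 667 nm fluorescence with per-spot signal-to-noise over triplicate slides.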 Conditions: fibrinogen-A647 binding fluorescence, higher = more signal.
Experiment [5] addresses Follistatin (Homo sapiens) (UniProt P19883). Put plainly: FST protein binding to printed compounds – biochemical, small-molecule microarray, 635/667 nm fluorescence, primary screen (AID 1132). The following applies: 635 nm fluorescence, higher = more signal.
For experiment [6], the target named is Fibroblast growth factor 2 (Homo sapiens) (UniProt P09038). Put plainly: basic fibroblast growth factor binding to printed compounds – biochemical, small-molecule microarray, 635/667 nm fluorescence, primary screen (AID 1133). The following applies: FGF2, fluorescence 635/667, higher = more signal.
Experiment [7] is described as follows: JC-1 mitochondrial potential readout, lung cancer cells – cell-based, A549, JC-1 fluorescence, basal, 24 h, 100 nL, profiling panel (AID 1138).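 Also: A549 lung adenocarcinoma cells under basal conditions with no added stimulus; test concentration not given here.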 The following applies: higher = more signal.
Experiment [8] deals with Lefty1. The experiment can be described thus: Lefty1 protein binding to printed compounds – biochemical, small-molecule microarray, 635/667 nm fluorescence, primary screen (AID 1139). The following applies: fluorescence 635/667, higher = more signal.
For experiment [9], the system named is wheat germ agglutinin (Triticum aestivum), Alexa647-labelled. Put plainly: Alexa647-WGA lectin binding to printed small molecules – biochemical, small-molecule microarray, 635/667 nm fluorescence, artefact control for SMM control-protein annotation, profiling panel (AID 1140).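 Also: score merges 667 nm feature emission with signal to noise over triplicate slides.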 The following applies: WGA-A647 binding, 635 nm fluorescence, higher = more signal.

The target of experiment [10] is Luciferin 4-monooxygenase (Photinus pyralis) (UniProt P08659). Put plainly: inhibition of purified Photinus pyralis luciferase – biochemical, luminescence, purified enzyme, 2006 set, primary screen (AID 1141).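 Also: cell-free assay with purified firefly luciferase at 100 ng per well in PBS; test concentration not given here.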 Conditions: purified firefly luciferase, SteadyGlo luminescence, 30 min; higher = more signal, called active from +8 up or from −8 down.
For experiment [11], the system named is Wnt5a (protein binding on small-molecule microarray). The experiment can be described thus: small molecules binding Wnt5a protein – biophysical, small-molecule microarray, 635/667 nm fluorescence, primary screen (AID 1142).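 Also: fluorescence read at 667 nm with signal to noise per printed feature.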 Conditions: 635 nm fluorescence, higher = more signal.
Experiment [12] is described as follows: ATP-based viability of Huh7 replicon cells – cell-based, CellTiter-Glo luminescence, basal, 48 h, cytotoxicity control for HCV replication inhibitor project, primary screen (AID 1143).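 Also: Huh7 hepatoma cells carrying a hepatitis C replication reporter with no stimulus; test concentration not given here.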 The following applies: higher = more signal, called active from +8 up or from −8 down.
Experiment [13] can be described thus: Pseudomonas biofilm growth suppression – PAO1 strain, BacTiter-Glo luminescence, LB-PBS, primary screen (AID 1144). Conditions: P. aeruginosa PAO1 biofilm, 12 h, higher = more signal.
Experiment [14] can be described thus: basal CRE-LacZ reporter activity in PC12 – cell-based, unstimulated, primary screen (AID 1145). Conditions: no forskolin, luminescence, 4.5 h, higher = more signal, called active from +8 up or from −8 down.
A short description of experiment [15]: forskolin-driven CRE-LacZ activity in PC12 – cell-based, CRE-LacZ reporter, forskolin-stimulated, primary screen (AID 1146).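 Also: PC12 cells with 6xCRE LacZ reporter stimulated by forskolin 10 µM; beta-galactosidase reporter signal reflecting CREB driven transcription.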 Conditions: luminescence, 4.5 h, higher = more signal, called active from +8 up or from −8 down.
The target in experiment [16] is Streptavidin (Streptomyces avidinii) (UniProt P22629). The experiment can be described thus: compounds binding control protein streptavidin – biophysical, small-molecule microarray, 635/667 nm fluorescence, artefact control for SMM compound annotation, primary screen (AID 1147).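 Also: signal reflects streptavidin binding to arrayed compounds as a control protein.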 Conditions: higher = more signal.
A short description of experiment [17]: probe aInhba binding on compound microarray – biochemical, small-molecule microarray, 635/667 nm fluorescence, primary screen (AID 1148).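 Also: score merges 667nm spot fluorescence with signal-to-noise for antibody binding to printed compounds.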 The following applies: higher = more signal.
For experiment [18], the target named is Torsin-1A (Homo sapiens) (UniProt O14656). The experiment can be described thus: TOR1A wild-type binding on microarray – cell lysate, small-molecule microarray, lysate, 635/667 nm, primary screen (AID 1149). The following applies: COS7 hTOR1A-WT lysate, 635 nm fluorescence, higher = more signal.
Experiment [19] has the same target. Put plainly: torsin A mutant lysate binding on microarrays – cell lysate, small-molecule microarray, COS7 lysate, 635/667 nm fluorescence, primary screen (AID 1150).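 Also: score pools 667 nm emission and signal to noise measuring lysate protein binding.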 Conditions: COS7 hTOR1A mutant lysate, 635 nm fluorescence, higher = more signal.
Experiment [20] concerns Sonic hedgehog protein (Shh). The experiment can be described thus: Sonic hedgehog microarray binding compounds – biochemical, small-molecule microarray, 635/667 nm fluorescence, primary screen (AID 1151).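 Also: Shh protein binding to compounds spotted on small-molecule microarray slides; score combines spot fluorescence intensity with signal-to-noise across triplicate slides.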 The following applies: 635 nm fluorescence, higher = more signal.

Sequence of Streptavidin (Streptomyces avidinii) (P22629 whole entry, looked up): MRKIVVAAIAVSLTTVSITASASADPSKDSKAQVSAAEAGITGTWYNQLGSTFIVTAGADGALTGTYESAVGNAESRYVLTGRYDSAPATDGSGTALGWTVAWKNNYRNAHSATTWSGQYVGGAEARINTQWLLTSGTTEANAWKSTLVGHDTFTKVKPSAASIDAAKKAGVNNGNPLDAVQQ
Sequence of Follistatin (Homo sapiens) (P19883 whole entry, looked up): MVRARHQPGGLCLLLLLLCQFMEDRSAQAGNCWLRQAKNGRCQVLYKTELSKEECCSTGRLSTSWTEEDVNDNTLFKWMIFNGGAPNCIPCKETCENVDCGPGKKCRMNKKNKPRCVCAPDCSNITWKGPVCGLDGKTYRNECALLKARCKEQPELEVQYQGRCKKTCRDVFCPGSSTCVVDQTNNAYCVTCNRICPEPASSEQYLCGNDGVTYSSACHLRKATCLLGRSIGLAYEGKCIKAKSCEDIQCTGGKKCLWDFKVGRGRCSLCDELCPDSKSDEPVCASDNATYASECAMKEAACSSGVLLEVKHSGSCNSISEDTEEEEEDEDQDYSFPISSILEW
Sequence of Focal adhesion kinase 1 (Homo sapiens) (Q05397 whole entry, looked up): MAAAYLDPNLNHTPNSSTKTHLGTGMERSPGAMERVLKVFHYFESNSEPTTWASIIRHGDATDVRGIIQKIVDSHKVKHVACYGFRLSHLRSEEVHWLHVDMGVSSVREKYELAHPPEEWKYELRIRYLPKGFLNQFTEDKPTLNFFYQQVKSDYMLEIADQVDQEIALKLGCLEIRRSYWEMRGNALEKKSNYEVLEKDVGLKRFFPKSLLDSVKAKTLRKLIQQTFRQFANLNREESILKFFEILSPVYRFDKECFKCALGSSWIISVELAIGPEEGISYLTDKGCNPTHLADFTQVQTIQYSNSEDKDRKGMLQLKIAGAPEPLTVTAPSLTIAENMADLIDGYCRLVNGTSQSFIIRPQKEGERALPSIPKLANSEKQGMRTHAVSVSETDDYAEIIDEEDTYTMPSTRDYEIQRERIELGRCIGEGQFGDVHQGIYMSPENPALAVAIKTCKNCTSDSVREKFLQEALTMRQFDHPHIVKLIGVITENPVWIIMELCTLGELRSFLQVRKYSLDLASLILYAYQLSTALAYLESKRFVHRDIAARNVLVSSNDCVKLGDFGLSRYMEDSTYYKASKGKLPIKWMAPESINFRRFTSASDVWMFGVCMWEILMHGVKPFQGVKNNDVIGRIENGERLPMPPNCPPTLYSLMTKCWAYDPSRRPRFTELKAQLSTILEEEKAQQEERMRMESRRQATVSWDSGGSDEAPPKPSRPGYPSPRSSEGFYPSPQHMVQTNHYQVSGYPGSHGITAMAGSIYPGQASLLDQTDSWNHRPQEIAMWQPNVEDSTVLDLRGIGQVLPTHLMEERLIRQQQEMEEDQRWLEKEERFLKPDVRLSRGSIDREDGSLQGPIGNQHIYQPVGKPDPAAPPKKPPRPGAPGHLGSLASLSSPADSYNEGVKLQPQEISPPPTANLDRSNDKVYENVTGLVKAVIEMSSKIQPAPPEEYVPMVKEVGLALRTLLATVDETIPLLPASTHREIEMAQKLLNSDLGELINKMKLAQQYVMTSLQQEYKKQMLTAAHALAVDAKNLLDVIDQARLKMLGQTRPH
Sequence of Fibroblast growth factor 2 (Homo sapiens) (P09038 whole entry, looked up): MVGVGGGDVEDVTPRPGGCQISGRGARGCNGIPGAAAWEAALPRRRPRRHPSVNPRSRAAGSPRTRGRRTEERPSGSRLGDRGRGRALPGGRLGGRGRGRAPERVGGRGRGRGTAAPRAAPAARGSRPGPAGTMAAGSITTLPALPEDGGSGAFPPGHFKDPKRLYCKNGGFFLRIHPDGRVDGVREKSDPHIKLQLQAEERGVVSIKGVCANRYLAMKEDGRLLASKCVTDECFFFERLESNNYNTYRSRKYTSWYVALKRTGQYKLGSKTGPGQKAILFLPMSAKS
Sequence of Luciferin 4-monooxygenase (Photinus pyralis) (P08659 whole entry, looked up): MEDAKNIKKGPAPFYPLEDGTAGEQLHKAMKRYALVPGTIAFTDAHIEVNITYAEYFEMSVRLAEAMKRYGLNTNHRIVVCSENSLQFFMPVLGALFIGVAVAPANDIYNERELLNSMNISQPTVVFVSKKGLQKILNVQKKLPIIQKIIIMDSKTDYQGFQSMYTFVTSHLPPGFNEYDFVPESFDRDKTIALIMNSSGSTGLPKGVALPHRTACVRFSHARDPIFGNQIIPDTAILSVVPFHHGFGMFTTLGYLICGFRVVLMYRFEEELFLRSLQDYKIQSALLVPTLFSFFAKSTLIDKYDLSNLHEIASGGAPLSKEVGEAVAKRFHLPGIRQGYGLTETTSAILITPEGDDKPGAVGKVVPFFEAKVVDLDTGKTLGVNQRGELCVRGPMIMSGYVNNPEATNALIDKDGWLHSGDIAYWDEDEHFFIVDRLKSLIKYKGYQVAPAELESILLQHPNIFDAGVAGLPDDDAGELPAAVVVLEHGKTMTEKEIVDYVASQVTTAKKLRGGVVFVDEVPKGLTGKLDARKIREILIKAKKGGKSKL
Sequence of Torsin-1A (Homo sapiens) (O14656 whole entry, looked up): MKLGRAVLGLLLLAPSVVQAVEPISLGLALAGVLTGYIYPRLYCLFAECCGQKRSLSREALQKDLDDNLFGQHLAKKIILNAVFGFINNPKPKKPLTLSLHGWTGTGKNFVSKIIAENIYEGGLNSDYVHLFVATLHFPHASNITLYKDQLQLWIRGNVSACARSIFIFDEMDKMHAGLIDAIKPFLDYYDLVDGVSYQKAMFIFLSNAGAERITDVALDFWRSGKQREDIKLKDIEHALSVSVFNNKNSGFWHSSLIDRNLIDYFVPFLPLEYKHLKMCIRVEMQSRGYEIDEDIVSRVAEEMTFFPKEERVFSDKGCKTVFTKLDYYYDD

Turning to `COC(=O)[C@@]1(Cc2ccc(F)cc2)[C@H]2c3cc(C(=O)N4CCCC4)n(Cc4c(CO)[nH]cc(C)c4=O)c3C[C@H]2CN1C(=O)c1ccccc1`, the composite z-score in experiment [1] was 2.37 and 2.39; in experiment [2] it was 0.709 and 1.18; in experiment [3], 1.1 and 1.41; in experiment [4], 1.01 and -0.216; in [5], 0.529 and 0.121; in [6], -0.351 and -0.789. The composite z-score was -0.212 and -1.02 in experiment [8]; 1.16 and 0.234 in experiment [9]; 2.18 and 0.117 in experiment [11]; 0.418 and -0.248 in [16]; 1.24 and 0.131 in experiment [17]; 0.113 and -0.501 in [18]. Also, the composite z-score in experiment [19] is 0.797 and 0.232; in experiment [20] it was -0.552 and -0.661. Moreover, the z-score was 0.395 and 0.404 in experiment [7]; 2.01 (inactive) and 1.01 (inactive) in experiment [10]; -1.28 (inactive) and -0.88 (inactive) in experiment [12]; -0.0556 (inactive) and 0.0252 (inactive) in experiment [13]; 0.762 (inactive) and 0.962 (inactive) in experiment [14]; 3.71 (inactive) and 3.05 (inactive) in [15].
Take `CC(CO)N1C(=O)[C@@H]2C3C(=O)OCCC=C[C@H]3OC23C=CCN(C(C)(C)C)C(=O)[C@@H]13` (stereo not given in full): the composite z-score in experiment [1] is -2.03 and 0.11; in experiment [2], -1.08 and -0.0333; in experiment [3], -0.0802 and -0.371; in experiment [4] it was -1.65 and -0.445; in experiment [5] it was -1.1 and -0.0304; in experiment [6], -0.325 and -0.263. Besides, the composite z-score is -1.08 and 0.542 in [8]; -2.85 and 0.0101 in experiment [9]; -0.221 and 0.386 in [11]; -1.5 and -0.476 in [16]; -0.206 and 0.188 in experiment [17]; -0.0147 and 0.756 in experiment [18]. The composite z-score in experiment [19] was -0.0948 and 0.346; in experiment [20], 0.0735 and 0.915. Also, the z-score was -0.619 and -0.394 in [7]; -0.685 (inactive) and -0.146 (inactive) in experiment [10]; 1.18 (inactive) and -0.0534 (inactive) in experiment [12]; 1.02 (inactive) and 1.16 (inactive) in experiment [13]; -0.0859 (inactive) and -0.903 (inactive) in experiment [14]; -0.596 (inactive) and 0.158 (inactive) in [15].
`CCOC(=O)[C@H](CC(C)C)NC(=O)CCC1CC(OC(=O)NCc2cccc3ccccc23)CC2(CCCC(COC(=O)NCc3ccccc3)O2)O1` (stereo not given in full): the composite z-score is 0.223 in experiment [1]; -0.439 in experiment [2]; -0.159 in [3]; -1.97 in experiment [4]; -0.126 in [5]; -0.105 in experiment [6]. Further, the composite z-score in [8] is 0.275; in [9], -0.0551; in experiment [11] it was -0.147; in experiment [16] it was -0.339; in [17] it was 0.0038; in [18], -1.07. Further, the composite z-score in experiment [19] was -0.964; in experiment [20] it was -0.0293. The z-score was 0.629 in [7]; 0.529 (inactive) in [10]; -0.649 (inactive) in experiment [12]; -0.583 (inactive) in [13]; 0.286 (inactive) in experiment [14]; 1.5 (inactive) in [15].
Turning to `C=CCN(Cc1ccccc1)C(=O)C(c1cccs1)N(C(=O)/C=C\C(=O)O)c1ccc(CCO)cc1` (stereo not given), the composite z-score is -1.02 and -0.261 in [1]; 0.285 and -0.623 in experiment [2]; -0.411 and -0.574 in experiment [3]; -1.94 and -2.45 in experiment [4]; -1.48 and -1.4 in [5]; -1.78 and -1.47 in experiment [6]. Besides, the composite z-score in experiment [8] was -1.9 and -1.42; in experiment [9] it was -0.99 and -0.888; in experiment [11], -1.26 and -0.913; in experiment [16], -1.73 and -2.16; in experiment [17], -0.135 and -0.346; in [18], -2.97 and -2.57. Further, the composite z-score in experiment [19] was -2.1 and -2.38; in [20] it was -1.14 and -0.843. Moreover, the z-score in [7] was 0.579 and 0.559; in experiment [10] it was 0.666 (inactive) and 0.381 (inactive); in [12], 0.735 (inactive) and 0.129 (inactive); in [13], -0.732 (inactive) and -1.02 (inactive); in experiment [14], -0.0778 (inactive) and -0.0656 (inactive); in [15], 0.0736 (inactive) and -0.183 (inactive).
